# High-throughput results: PubChem BioAssay, National Center for Advancing Translational Sciences (NCATS)
# rTrxR1 inhibitor: qHTS Assay for Inhibitors of Mammalian Selenoprotein Thioredoxin Reductase 1 (TrxR1): qHTS. Potency, µM (top dose mostly 114 µM), for the others: at the top dose activity change, negative = inhibition, usual class: inhibitors. Thioredoxin reductase 1, cytoplasmic (Rattus norvegicus), O89049. recombinant rTrxR1, NADPH fluorescence consumption, selenite substrate. 390,000 compounds, 1% hits; also: potency is read from the fitted curve at half-maximal effect; nearly all actives have a fitted effect of over 65% in size
#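 Rat TrxR1 (90 nM in the dispensed reagent) was pre-reduced with 400 uM NADPH for 5 min at room temperature, then incubated with compound for 15 min. After 400 uM selenite was added, NADPH fluorescence (Ex 340/Em 450 nm) was followed for 8 min.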
# Eya2 inh: qHTS Assay for Inhibitors of the Phosphatase Activity of Eya2; Potency, µM (titrated, usually from 76.9 µM), inactives show top-dose activity, negative = inhibition, actives largely listed as inhibitors; recombinant Eya2, OMFP fluorescence dephosphorylation (OMFP is methylfluorescein phosphate); AID 488837, 2010; 330,000 compounds, 0.006% hits; also: potency is read from the fitted curve at half-maximal effect
# Target sequence (O00167 whole entry, looked up): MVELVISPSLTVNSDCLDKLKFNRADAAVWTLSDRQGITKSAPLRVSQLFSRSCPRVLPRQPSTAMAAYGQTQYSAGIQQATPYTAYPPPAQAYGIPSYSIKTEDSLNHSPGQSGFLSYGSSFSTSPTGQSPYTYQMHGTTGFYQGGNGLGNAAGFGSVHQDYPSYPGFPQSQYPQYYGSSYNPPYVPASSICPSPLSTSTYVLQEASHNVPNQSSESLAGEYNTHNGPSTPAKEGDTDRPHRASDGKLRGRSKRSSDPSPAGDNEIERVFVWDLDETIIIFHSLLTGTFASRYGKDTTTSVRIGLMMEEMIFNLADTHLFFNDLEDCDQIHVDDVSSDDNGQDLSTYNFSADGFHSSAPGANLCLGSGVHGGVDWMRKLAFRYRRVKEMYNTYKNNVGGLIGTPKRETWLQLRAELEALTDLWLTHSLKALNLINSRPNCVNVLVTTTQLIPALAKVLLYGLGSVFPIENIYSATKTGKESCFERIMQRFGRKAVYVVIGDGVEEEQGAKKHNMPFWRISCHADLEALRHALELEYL
#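 Eya2 protein (added as 0.2 uM solution) was preincubated with compound for 10 min at ambient temperature in 50 mM HEPES pH 7.5, 50 mM NaCl, 5 uM MgCl2, 0.05% BSA, 1 mM DTT. OMFP (added at 50 uM) then reacted 10 min; fluorescence read at 485/525 nm.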
# TrxR1 substrate: qHTS Assay for Substrates of Mammalian Selenoprotein Thioredoxin Reductase 1 (TrxR1): qHTS; Thioredoxin reductase 1, cytoplasmic (Rattus norvegicus), O89049; purified TrxR1 substrate turnover, NADPH consumption readout; Potency, µM (top dose mostly 114 µM), for the others: at the top dose activity change, negative = substrate turnover; 390,000 compounds, 0.01% hits; AID 588456, 2011; also: potency is read from the fitted curve at half-maximal effect; nearly all actives have a fitted effect of over 50% in size
#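 Rat TrxR1, dispensed at 90 nM, was prereduced with 400 uM NADPH (final) for 5 min at ~22 deg C, then incubated with compound 15 min before 400 uM selenite. A first-read NADPH fluorescence drop versus no-compound background flagged substrates.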
# GALK inh: qHTS Assay for Inhibitors of Human Galactokinase (GALK); 270,000 compounds, 0.007% hits; Potency, µM (highest dose often 57.5 µM), without a hit: at the highest dose activity change, negative = inhibition, hits mostly inhibitors; Purified GALK, Kinase-Glo residual ATP luminescence; also: potency is read from the fitted curve at half-maximal effect
#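 The enzyme phosphorylates galactose (100 uM) using ATP (35 uM); inhibition is detected as higher residual ATP, quantified by bioluminescence after 1 h reaction at room temperature, pH 8.0.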
# Six1-Eya2 inh: qHTS Assay for Inhibitors of the Six1/Eya2 Interaction | AlphaScreen GST-Six1/His-Eya2 binding, biochemical; hits give low values | activity change, % (concentration not given with the values) | 360,000 compounds, 0.56% hits; in the data active = activity change below about -65%; inconclusive = mostly about -30% to -63%
#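 GST-Six1 + His-Eya2 (5X stock: 250/500 nM); Tris pH 8.0, 300 mM NaCl, 0.05% BSA, 0.02% Tween 20; GSH donor/Ni acceptor beads; 1 h 37 °C dark; AlphaScreen readout.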
# CtBP-E1A inh: qHTS Assay for Inhibitors of the CtBP/E1A Interaction; AlphaScreen GST-E1A/His-CtBP binding, 1536-well; hits give low values; CtBP / adenovirus E1A interaction (AlphaScreen); activity change, % (concentration not given with the values); 340,000 compounds, 0.49% hits; AID 651724, 2012; in the data active = activity change below about -65%; inconclusive = mostly about -30% to -63%
#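 In 5 uL wells, 23 nL compound meets equimolar GST-E1A and His-CtBP (5X stock 125 nM each) for 2 h, 37 °C. Beads (5X, 50 ug/mL) then 1 h, 37 °C, dark.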
# Starred values were filed as active, the others as inactive; ? = inconclusive; / = no result shown; [ ] = dose if it differs, or a comment. In the library only some 1.5% were active in any assay of this set; here they are far more common. Unless noted, calls follow the shape of the dose curve; as a rule, active = well fitted curve in the direction sought with a large enough effect; inconclusive = small, poorly fitted or top-dose-only effect, or another doubt; inactive = no such curve, though single readings can be large; an effect the other way counts as inactive or inconclusive. % is scaled to controls: 0 for no effect and ±100 for the full control effect.
SMILES,rTrxR1 inhibitor,Eya2 inh,TrxR1 substrate,GALK inh,Six1-Eya2 inh,CtBP-E1A inh
Cn1c(=O)[nH]c(=O)c2c1nc([N+](=O)[O-])n2Cc1ccccc1,6.3µM*,3%,-4%,7%,-11,-3
CCOC(=O)C1(Cc2cccc(OC)c2)CCCN(C(=O)c2cc(CC(C)C)[nH]n2)C1 (stereo not given),2%,-5%,-6%,4%,17,-4
O=C(NC(=S)Nc1cccc2cc(O)ccc12)c1ccccc1Br,50µM*,-18%,-4%,-11%,-13,5
Cn1cc(/C=C2\SC(=S)N(NC(=O)c3ccccc3Cl)C2=O)c2ccccc21,3%[57.1 µM],4%,-11%,0%,-13,-6
Brc1cccc[n+]1CCC[n+]1ccccc1Br,6.3µM*,/,-12%,/,/,/
O=C(C[n+]1ccccc1)N/N=C/c1cc(Br)cc(Br)c1O,3%[57.1 µM],14%,3%[57.1 µM],4%,-89*,6
Cc1ccc(CNC(=O)CCCOc2cc(=O)n(C)c3ccccc23)o1,40µM*,12%,-4%,-2%,-6,-8
c1ccc(Cn2nnnc2C(c2ccncc2)N2CCOCC2)cc1 (stereo not given),-5%,-9%,1%,0%,0,6
CCOC(=O)CC1(CC)Oc2ccccc2N1S(=O)(=O)c1ccc(C)cc1 (stereo not given),/,/,/,/,-9,-11
CN(C)c1ccc(N=C/C=C2/N(C)c3ccccc3C2(C)C)cc1,-19%,-4%,-9%,/,-68*,/
CC(=O)n1cc(N(C(=O)CCl)c2ccc(C)cc2)c2ccccc21,2µM*,-5%,-3%,-14%,4,5
Cc1nc2ccc(C(=O)N/N=C/c3cc([N+](=O)[O-])ccc3O)cc2[nH]1,-23%,2%,-19%,3%,-92*,-92*
O=C(COc1ccccc1C(=O)N/N=C\c1ccc(O)c(O)c1)N/N=C/c1ccc(O)c(O)c1,-27%,2%,-15%,/,-79*,-77*
O=C(O)C1Nc2c(C(=O)N3CCOCC3)cccc2C2C=CCC12 (stereo not given),1.6µM*,13%,-7%,2%,-74*,-29
CCCSc1nnc(NC(=O)c2cc(=O)c3ccccc3o2)s1,0%,/,-10%,/,/,/
Cn1cnc(S(=O)(=O)N2CCC(C(=O)NCc3ccccc3Cl)CC2)c1,6%[57.1 µM],/,-2%[57.1 µM],/,/,/
O=C(O)CC1CCC(=C(Cl)Cl)C1 (stereo not given),1µM*,41%,12%,2%,-4,6
Cc1cc(/C=C(/C#N)c2nc3ccccc3[nH]2)c(C)n1-c1cc(C(=O)O)cc(C(=O)O)c1,-13%,3%,-10%,11%,-69*,-66*
Cc1nc(N/N=C/c2ccc(O)cc2)c2cnn(-c3ccccc3)c2n1,9%,-8%,4%,6%,?,-76*
COc1cccc(Nc2nc(C(N)CO)cs2)n1 (stereo not given),/,/,/,/,?,-76*
NC(c1csc(Nc2cnccn2)n1)c1ccccc1Cl (stereo not given),/,/,/,/,-67*,-76*
COc1cccc(NC(=O)Cn2c(=O)n(-c3ccc(C)cc3)c(=O)c3ccc(C(=O)NCc4ccco4)cc32)c1,12%,/,6%,/,/,/
O=[N+]([O-])c1ccc(N/N=C/c2c[nH]c3ccccc23)cc1,2%,1%,-12%,1%,-26,-16
COc1ccc2c(c1)c1c(c(=O)n(-c3cccc(C)c3)c(=O)n1Cc1cccc(Cl)c1)n2C,26%,/,58%,/,/,/
CC(=O)NC(c1ccc(C)cc1)c1cc(Cl)c2cccnc2c1O (stereo not given),28%,-2%,2%,3%,?,-74*
SMILES,rTrxR1 inhibitor,Eya2 inh,TrxR1 substrate,GALK inh,Six1-Eya2 inh,CtBP-E1A inh
CC(C)(C)n1ncc2c(=O)n(Cc3ccc(Cl)c(F)c3)cnc21,11%,/,5%,/,/,/
O=S(=O)(c1ccc(C(F)(F)F)cc1)N1CCN(c2nc(-c3ccccc3)nc3ccccc23)CC1,11%,/,0%,/,/,/
Cc1ccc(CNC(=O)c2cn(C)c3ccc(S(=O)(=O)N4CCC(C)CC4)cc3c2=O)cc1,17%,/,-5%,/,/,/
Cc1nc2scc(C)n2c(=O)c1S(=O)(=O)Nc1cccc(C(F)(F)F)c1,-6%,/,-6%,/,/,/
S=c1[nH]nc(-c2ccccn2)n1/N=C/c1ccc(Cl)cc1,-15%[2.29 µM],2%,7%[57.1 µM],6%,-75*,?
Cc1ccc(-c2cc(C(=O)O)c3ccccc3n2)s1,79µM*,2%,827%,2%,10,-16
Cc1ccc(CCNC(=O)CCS(=O)(=O)c2cc3c(cc2Cl)NC(=O)CO3)cc1,19%,/,2%,/,/,/
COc1cccc(-c2nc(CS(=O)CC(=O)NC(C)CCc3ccccc3)c(C)o2)c1 (stereo not given),28µM*,-3%,2%,-5%,-5,/
C=CCN1C(=O)N/C(=C/c2ccc(C)o2)C1=O,50µM*,1%,-9%,0%,-7,/
Cc1ccccc1/C=N/NC(=O)Cn1cnc([N+](=O)[O-])n1,-8%,-1%,-6%,4%,0,1
COc1ccc(Nc2nnc(-c3ccc(C(N)=O)cc3)c3ccccc23)cc1,13%[57.1 µM],4%,-6%,-10%,-83*,5
Cc1ccc(C2C3CSCC=C3C(C#N)=C(N)C2(C#N)C#N)cc1 (stereo not given),?,-5%,9%,-2%,-17,-21
Cc1c(/C=N\NC(=O)C2COc3ccccc3O2)c2ccccc2n1C (stereo not given),-7%,-2%,-10%,-2%,-22,-8
COCCCNc1oc(COc2ccc(Cl)cc2Cl)nc1C#N,25µM*,-8%,-9%,-2%,6,-7
CCOc1ccc(CCNC(=O)Cn2c(=O)c3cccn3c3ccc(F)cc32)cc1OCC,19%,/,-2%[11.4 µM],/,/,/
COC(=O)c1cn(NC(=O)c2cnccn2)c(=O)c2ccccc12,8%[57.1 µM],-15%,7%[57.1 µM],-1%,?,?
CCC(O)(CC)C(=O)N/N=C/c1cc(Br)cc(Br)c1O,17%,-6%,11%,6%,?,?
CC1=C(/C=C/C(C)=C/C=C/C(C)=C/CO)C(C)(C)CCC1,50µM*,/,0%,/,-9,-8
Cn1c(=O)n(C)c2cc(NC(=O)CCl)ccc21,50µM*,7%,1%,-1%,-2,7
Cc1ccc(NC(=O)c2ccc(-n3nncc3-c3ccccc3)cc2)cc1,-5%,/,-5%,/,/,/
CCOc1cccc(/C=N/NC(=O)c2cccnc2)c1O,-3%,0%,-8%,-4%,?,/
C=C1C(=O)[C@@]23[C@H](O)C[C@@H]4C(C)(C)CC[C@H](O)[C@@]4(C)[C@@H]2CC[C@@H]1[C@H]3O,14µM*,2%,3%,/,8,-5
Fc1ccc(-c2cc(-c3nc(-c4ccccc4)no3)[nH]n2)cc1,20%[57.1 µM],/,0%[57.1 µM],/,/,/
